Consider eight compounds from PubChem BioAssay (NCI).

Test systems include NCI-H23 lung; NCI-H226 lung; NCI-H322M lung; HOP-62 NSCLC; NCI-H460 lung; HOP-92 NSCLC; NCI-H522 lung; A549/ATCC NSCLC; 786-0 renal; COLO 205 colon; DU-145 prostate; K-562 leukemia; MALME-3M melanoma; MDA-MB-231 breast; RXF 393 renal; SF-268 CNS; SF-295 CNS; SF-539 CNS; UACC-257 melanoma; M14 melanoma.
Test in all cases: NCI-60 one-dose screen, 48 h (100 = growth as untreated, 0 = no growth, -100 = all killed)
Common to all, as to settings: 10 µM unless noted

The panel holds about 83,000 compounds, 20% with a hit somewhere; the sample as a whole holds those more often.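 96-well plates, one dose, 48 hours. Percent growth reported; active if below 10.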 Values without a mark were called inactive. Active and inactive are the calls of the source.

On to `COc1ccc2sc3c(NCCO)nc4ccccc4c3c(=O)c2c1`, for which the growth in the assay with NCI-H23 lung is 96.7%; in the assay on NCI-H226 lung, 98.6%; in the assay with NCI-H322M lung, 97.6%; in the assay with HOP-62 NSCLC it was 96.2%; with NCI-H460 lung, 107%; in the assay with HOP-92 NSCLC, 96%. For the same compound, the growth in the assay with NCI-H522 lung is 82.1%; in the assay with A549/ATCC NSCLC it was 98.1%; in the assay with 786-0 renal, 103%; with COLO 205 colon it was 111%; in the assay with DU-145 prostate it was 106%; with K-562 leukemia, 76.7%. In addition, the growth with MALME-3M melanoma was 104%; in the assay on MDA-MB-231 breast, 85.3%; in the assay on RXF 393 renal it was 104%; in the assay on SF-268 CNS it was 100%; with SF-295 CNS it was 100%; with SF-539 CNS it was 86.1%. Besides, the results for the growth with UACC-257 melanoma and in the assay on M14 melanoma were 109% and 104%, respectively.
For `CS(=O)(=O)Nc1cc(-c2ccc3ncnc(Nc4cccc(Cl)c4F)c3c2)cnc1Cl`, the growth was 56.6% in the assay with NCI-H23 lung; 49.2% with NCI-H226 lung; 47.2% in the assay with NCI-H322M lung; 54.7% with HOP-62 NSCLC; 41.5% in the assay on NCI-H460 lung; 13.3% in the assay with HOP-92 NSCLC. In addition, the growth in the assay on NCI-H522 lung was 53.8%; in the assay on A549/ATCC NSCLC, 67.4%; in the assay on 786-0 renal, 29.6%; in the assay on COLO 205 colon, 66.3%; in the assay with DU-145 prostate, 63%; with K-562 leukemia it was 53.4%. Also, the growth in the assay with MALME-3M melanoma is 18.2%; in the assay on MDA-MB-231 breast, 13.7%; in the assay on RXF 393 renal, -24% (active); in the assay on SF-268 CNS, 24.2%; in the assay with SF-295 CNS, 34.7%; in the assay on SF-539 CNS, 27.8%. Moreover, the values for the growth with UACC-257 melanoma and in the assay with M14 melanoma were 40.1% and 50.1%, respectively.
As to `COc1cc(Nc2cn[nH]c2-c2ccc(Cl)cc2)cc(OC)c1OC`, the growth with NCI-H23 lung was 6.84% (active); in the assay with NCI-H226 lung, 65.2%; with NCI-H322M lung it was 79.7%; in the assay with HOP-62 NSCLC, 36.7%; with NCI-H460 lung, 33.2%; with HOP-92 NSCLC, 50.7%. Also, the growth was 21.7% with NCI-H522 lung; 51% with A549/ATCC NSCLC; 53.5% in the assay on 786-0 renal; 37.6% in the assay on COLO 205 colon; 108% in the assay on DU-145 prostate; 36.4% in the assay on K-562 leukemia. Also, the growth in the assay with MALME-3M melanoma was 38.1%; with MDA-MB-231 breast it was 49.4%; in the assay with RXF 393 renal it was 51.5%; in the assay on SF-268 CNS it was 77%; in the assay on SF-295 CNS, 66.4%; in the assay with SF-539 CNS it was 43.4%. The growth was 71.3% with UACC-257 melanoma and 8.84% (active) in the assay with M14 melanoma.
As for `CCc1cccc2c3c(sc12)C(c1ccc(Cl)cc1)C(C#N)=C(N)O3` (stereo not given), the growth in the assay with NCI-H23 lung is 22.5%; in the assay with NCI-H226 lung, 41.2%; in the assay on NCI-H322M lung it was 49.6%; in the assay with HOP-62 NSCLC, 36.9%; in the assay on NCI-H460 lung it was 10.2%; with HOP-92 NSCLC, 66.7%. For the same compound, the growth in the assay with NCI-H522 lung was 16.8%; in the assay with A549/ATCC NSCLC it was 34.6%; in the assay with 786-0 renal it was 26.9%; with COLO 205 colon, 9.3% (active); with DU-145 prostate, 19.3%; with K-562 leukemia it was 6.13% (active). Besides, the growth is 54.6% in the assay with MALME-3M melanoma; 31.6% with MDA-MB-231 breast; -18.8% (active) in the assay on RXF 393 renal; 54.1% in the assay with SF-268 CNS; 2.87% (active) in the assay with SF-295 CNS; -15.4% (active) in the assay on SF-539 CNS. The growth in the assay with UACC-257 melanoma is 80%; in the assay on M14 melanoma it was 5.36% (active).
As to `c1ccc2c(-c3nc(-c4c[nH]c5ccncc45)cs3)c[nH]c2c1`, the growth is 74.4% in the assay on NCI-H23 lung; 78.5% in the assay with NCI-H226 lung; 79.1% with NCI-H322M lung; 49.3% in the assay with HOP-62 NSCLC; -26.4% (active) with NCI-H460 lung; 49.2% in the assay on HOP-92 NSCLC. Also, the growth in the assay with NCI-H522 lung is 56.3%; in the assay on A549/ATCC NSCLC, 34.5%; in the assay on 786-0 renal it was 64.9%; in the assay with COLO 205 colon, -77.8% (active); in the assay on DU-145 prostate, 44.5%; in the assay with K-562 leukemia, -32% (active). Further, the growth was -48.8% (active) in the assay on MALME-3M melanoma; 12.7% with MDA-MB-231 breast; 74.9% in the assay on RXF 393 renal; 68.5% in the assay on SF-268 CNS; 50.2% in the assay on SF-295 CNS; 53% in the assay with SF-539 CNS. In addition, the results for the growth with UACC-257 melanoma and in the assay with M14 melanoma were 96.1% and -69.7% (active), respectively.
As for `O=C(CCCCCCSc1nc(-c2ccccc2)cc(-c2ccccc2)n1)NO`, the growth in the assay with NCI-H23 lung is 27.6%; with NCI-H226 lung, 56%; in the assay on NCI-H322M lung it was 45%; in the assay with HOP-62 NSCLC, 29.5%; in the assay on NCI-H460 lung it was 24.4%; with HOP-92 NSCLC, 7.75% (active). For the same compound, the growth in the assay on NCI-H522 lung is -0.297% (active); with A549/ATCC NSCLC it was 27.4%; in the assay with 786-0 renal, 65%; with COLO 205 colon it was 25.7%; with DU-145 prostate, 36.3%; in the assay with K-562 leukemia, 11.3%. Further, the growth in the assay on MALME-3M melanoma is 14.3%; in the assay on MDA-MB-231 breast, 40.8%; in the assay on RXF 393 renal, 6.08% (active); in the assay with SF-268 CNS it was 62.3%; with SF-295 CNS it was 41.7%; with SF-539 CNS it was 53.1%. The growth in the assay on UACC-257 melanoma was 29%; in the assay with M14 melanoma, 31.7%.
For `COc1cc(CNS(=O)(=O)c2ccc(C)cc2)ccc1OCc1cn(-c2ccccc2)nn1`, the growth with NCI-H23 lung was 83%; in the assay on NCI-H226 lung, 81.5%; with NCI-H322M lung, 92.8%; with HOP-62 NSCLC it was 97%; in the assay with NCI-H460 lung, 97.1%; in the assay with HOP-92 NSCLC, 68.4%. Further, the growth in the assay with NCI-H522 lung was 76.5%; with A549/ATCC NSCLC, 90.7%; with 786-0 renal it was 95.2%; in the assay on COLO 205 colon it was 108%; with DU-145 prostate, 103%; in the assay with K-562 leukemia, 73.4%. Besides, the growth is 99.7% with MALME-3M melanoma; 95.4% in the assay with MDA-MB-231 breast; 99.9% in the assay with RXF 393 renal; 98.2% in the assay on SF-268 CNS; 93.5% in the assay with SF-295 CNS; 94.6% with SF-539 CNS. Moreover, the growth was 82.3% in the assay with UACC-257 melanoma and 99.2% in the assay on M14 melanoma.
For `Cc1[nH]c(C(=O)Nc2ccc(C(=O)N3CCNCC3)cc2OC(C)C)c(Cl)c1Cl`, the growth was 90.7% in the assay on NCI-H23 lung; 97.2% in the assay with NCI-H226 lung; 86.1% with NCI-H322M lung; 88.7% with HOP-62 NSCLC; 2.04% (active) in the assay with NCI-H460 lung; 43.5% in the assay with HOP-92 NSCLC. Further, the growth is 94% with NCI-H522 lung; 70.2% in the assay with A549/ATCC NSCLC; 77.6% in the assay on 786-0 renal; -47% (active) in the assay with COLO 205 colon; 68.1% in the assay on DU-145 prostate; -28.6% (active) in the assay with K-562 leukemia. For the same compound, the growth with MALME-3M melanoma is 72.6%; in the assay on MDA-MB-231 breast it was 22.9%; in the assay with RXF 393 renal, 71.3%; in the assay on SF-268 CNS, 74.4%; with SF-295 CNS it was 107%; in the assay on SF-539 CNS, 80.8%. Besides, the figures for the growth in the assay on UACC-257 melanoma and in the assay with M14 melanoma were 101% and 45.5%, respectively.
